Measured values: PubChem BioAssay AID1626 (SRMLSC, 2009)
Screen size: about 220,000 compounds; about 2,000 (0.91%) were called active. Roughly 2% stayed inconclusive and do not appear here. These entries were drawn from the full list. Potency and affinity values are given separately. A number with no mark means an inactive call. Rule as the data show it: inconclusive = inhibition above about 80% without an active follow-up result; inactive = below that; test concentration not stated here.

Test: M. tuberculosis H37Rv growth inhibitors, H37Rv strain (AID 1626);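 also: bacteria incubated seven days before Alamar blue readout; 0% = bacteria only wells and 100% = bacteria with antibiotic wells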
Settings: active compounds read high, concentration not given here

| Structure (SMILES) | inhibition [%] |
| --- | --- |
| Cc1ccc(OCC(=O)Nc2ccccc2F)cc1C | 2.33 |
| CCCCc1ccc(NC(=O)COc2ccc(C(=O)Nc3ccccc3C)cc2)cc1 | 73.6 |
| O=C(N/N=C/c1ccccc1C(F)(F)F)c1ccc(O)cc1 | -4.67 |
| CCOc1ccc(/C=C/C2=NNC(=O)CC2)cc1 | -3.64 |
| CCCCn1c(N2CCC(Cc3ccccc3)CC2)nc2c1c(=O)[nH]c(=O)n2C | 46.5 |
| CCCn1c(N2CCC(Cc3ccccc3)CC2)nc2c1c(=O)[nH]c(=O)n2C | 12.4 |
| Oc1c(Br)cc(Cl)cc1C=Nc1ccc(N2CCOCC2)cc1 | 7.51 |
| O=S(=O)(CCn1cccc1)CCn1cccc1 | 8.4 |
| COc1cc(/C=N/NC(=O)c2c(-c3ccccc3)noc2C)cc(OC)c1OC | -3.6 |
| COc1ccc(CNC(=O)COC(=O)CCc2nc3ccccc3c(=O)[nH]2)cc1 | 5.36 |
| FC(F)(F)c1ccc(C2[C@H]3CN(CC4CCCCC4)[C@H](c4ccccc4)C34CC2(c2cccnc2)C4)cc1 (stereo partly drawn) | 19.8 |
| CN1C[C@@H]2C(c3ccccc3)C3(c4cccnc4)CC2(C3)[C@H]1c1ccccc1 (stereo partly drawn) | 1.01 |
| FC(F)(F)c1ccc(CN2C[C@@H]3C(c4ccc(C(F)(F)F)cc4)C4(c5cccnc5)CC3(C4)[C@H]2c2ccccc2)cc1 (stereo partly drawn) | 9.04 |
| c1ccc(C2[C@H]3CN(CC4CCCCC4)[C@H](c4ccccc4)C34CC2(c2ccccc2)C4)cc1 (stereo partly drawn) | 6.4 |
| FC(F)(F)c1ccc(CN2C[C@@H]3C(c4ccc(Cl)nc4)C4(c5ccccc5)CC3(C4)[C@H]2c2ccccc2)cc1 (stereo partly drawn) | 7.77 |
| CN1C[C@@H]2C(c3ccc(C(F)(F)F)cc3)C3(c4ccccc4)CC2(C3)[C@H]1c1ccccc1 (stereo partly drawn) | 2.02 |
| CCOC(=O)Cn1nc(C)n(-c2ccc(C(C)C)cc2)c1=O | 1.38 |
| CCCc1nc2c(sc3nc4c(cc32)COC(C)(C)C4)c(=O)n1CCN(C)C | -6.58 |
| Cc1ccccc1Nc1c(-c2ccc(N3CCOCC3)cc2)nc2cnccn12 | -3.6 |
| CC[C@H](CO)Nc1nc(Nc2cccc(Cl)c2)c2ncn(C(C)C)c2n1 | 15.3 |
| CC(C)C[C@H](CO)Nc1nc(Nc2cccc(Cl)c2)c2ncn(C(C)C)c2n1 | 28.8 |
| CCN(CC)S(=O)(=O)c1cccc(C(=O)N[C@H](C(=O)NCc2ccc(Cl)cc2)C(C)C)c1 | 6.08 |
| COc1cc(C(=O)NCC(C)C)c([N+](=O)[O-])cc1OC | 3.27 |
| CCCOc1ccc(Br)cc1CSC(=N)N | -1.31 |

| Structure (SMILES) | inhibition [%] |
| --- | --- |
| CCCCOc1ccc(Br)cc1CSC(=N)N | 2.99 |
| O=C(NCc1ccccc1)c1ccc2c(c1)OCCO2 | -7.22 |
| O=C(Nc1nnc(C2=COCCO2)o1)c1ccc(S(=O)(=O)N2CCCCC2)cc1 | 78.6 |
| CCCCC(=O)Nc1nnc(C2=COCCO2)o1 | 2.42 |
| O=C(Nc1nnc(C2=COCCO2)o1)c1ccc(S(=O)(=O)N2CCOCC2)cc1 | 7.6 |
| CCCC(=O)Nc1nnc(-c2ccc3c(c2)OCCO3)o1 | 57.4 |
| CC(=O)Nc1nnc(C2=COCCO2)o1 | 0.04 |
| O=C(Nc1nnc(C2=COCCO2)o1)c1ccc(S(=O)(=O)N2CCCC2)cc1 | -3.71 |
| N#CCCN(CCC#N)S(=O)(=O)c1ccc(C(=O)Nc2nnc(C3=COCCO3)o2)cc1 | -6.19 |
| Cc1ccc(/C=N/NC(=O)c2cccnc2)s1 | -7.82 |
| O=C(Nc1ccc(F)cc1)c1ccc(S(=O)(=O)N2CCOCC2)o1 | -14.1 |
| COC(C[C@@H](O)C[C@@H](O)COCc1ccccc1)OC | -11.1 |
| Cn1c(SCC(=O)N2CCCc3ccccc32)nc2cccnc21 | 4.22 |
| O=C(Nc1nnc(-c2cccnc2)s1)c1cccs1 | -11.7 |
| CC(C)(Oc1ccc(Cl)cc1)C(=O)OCn1nnc2ccccc2c1=O | 62.5 |
| COc1ccc(-n2c(C)cc(C(=O)CCl)c2C)cc1 | -6.35 |
| CC(=O)c1c(C(C)=O)c(C)n(-c2cccc([N+](=O)[O-])c2)c1C | -7.09 |
| Cc1cc(C)c(S(=O)(=O)N(C)CC(=O)NCc2ccccn2)c(C)c1 | -8.63 |
| CCn1ccnc1CN(C)Cc1cn(C)nc1-c1ccccc1F | -1.63 |
| COc1cccc(/C=N/n2c(SC)nnc2-c2ccccc2)c1OC | -6.45 |
| Cc1ccc(CN(C(=O)Cc2cccs2)C(C(=O)NC2CCCC2)c2ccncc2)cc1 (stereo not drawn) | 7.49 |
| O=C(Nc1ccc(S(=O)(=O)Nc2ccc(Cl)cc2)cc1)C1CCCO1 (stereo not drawn) | 5.71 |
| O=C(NCc1ccc(Cl)cc1)c1ccc(CNc2c(N3CCCC3)c(=O)c2=O)cc1 | 4.26 |
| O=C(NCc1ccc(Cl)cc1)c1ccc(CNc2c(N3CCOCC3)c(=O)c2=O)cc1 | 87.6 |

| Structure (SMILES) | inhibition [%] |
| --- | --- |
| Cc1cc(C)cc(NC(=O)c2ccc(CNc3c(N4CCOCC4)c(=O)c3=O)cc2)c1 | 12.3 |
| CC(=O)c1ccc(NC(=O)c2ccc(CNc3c(N4CCCC4)c(=O)c3=O)cc2)cc1 | 2.39 |
| COc1cc2c(cc1NC(=O)CSc1nnc(Cc3cccs3)n1Cc1ccco1)oc1ccccc12 | 7.99 |
| CC(C)c1ccc(NC(=O)Cn2cccc2C2=NC(c3ccccc3)CO2)cc1 (stereo not drawn) | -2.83 |
| COc1ccc(C(CCN)Cc2ccccc2)cc1 (stereo not drawn) | 1.28 |
| O=S1(=O)CCN(OCc2ccc(F)cc2Cl)CC1 | -5.47 |
| CCOc1cc(C)nc(Oc2ccc(=O)[nH]n2)n1 | -1.8 |
| Cc1ccc(-c2csc(=Nc3cccnc3)n2CCCN2CCCC2=O)cc1C | 8.37 |
| c1ccc2c(c1)[nH]c1cnccc12 | -1.77 |
| Cc1ccc(C)c2c1[nH]c1ccccc12 | -8.26 |
| CC(C)CCNC1=CC(=O)CC(c2ccccc2)C1 (stereo not drawn) | -3.24 |
| CNCCOc1ccccc1OC(C)C | 4.14 |
| O=C(O)c1ccc(C(=O)O)c(C(=O)c2ccccc2)c1 | 4.19 |
| Cc1nn(Cc2ccc(F)cc2Cl)c(C)c1[N+](=O)[O-] | 5.81 |
| CCOc1ccc(-n2c(N)c(-c3nc4ccccc4n3C)c3nc4ccccc4nc32)cc1 | 70.5 |
| Cc1nc2ccccc2n1CCc1ccccc1 | -7.4 |
| Cn1c(-c2sc(=S)n(-c3ccccc3)c2N)nc2ccccc21 | -12.8 |
| N#Cc1c(N)n(CCc2ccc(F)cc2)c2nc3ccccc3nc12 | 7.97 |
| CCN(CC)C(=O)C1=C(C)NC(=O)NC1c1ccccc1F (stereo not drawn) | -2.9 |
| COc1ccc(NC(=O)C(C)N2c3cccc4cccc(c34)S2(=O)=O)cc1OC (stereo not drawn) | -6.4 |
| CCC(=O)NC(=S)Nc1cccc(NC(=O)c2ccccc2Cl)c1 | 8.67 |
| N#C/C(=C\c1ccc(C(=O)O)cc1)S(=O)(=O)c1cc(Br)ccc1Br | 17 |
| CCn1c(SCC(=O)O)nnc1-c1cccnc1 | -5.44 |
| CC1CN(c2ncnc3c2c(-c2ccccc2)cn3-c2ccc(F)cc2)CC(C)O1 (stereo not drawn) | 8.16 |

| Structure (SMILES) | inhibition [%] |
| --- | --- |
| CN1Cc2c(N3CCOCC3)nc3sc(C(=O)c4ccccc4)c(N)c3c2CC1(C)C | 8.23 |
| CCOC(=O)c1sc2nc(N3CCOCC3)c3c(c2c1N)CC(C)(C)N(C)C3 | -3.62 |
| Cc1ccccc1OCCNc1cc(N2CCN(CCO)CC2)ccc1[N+](=O)[O-] | 27.5 |
| O=C(NCc1ccccc1)c1nc2c(nnn2Cc2cccc(Cl)c2)c(=O)[nH]1 | -4.36 |
| COC(=O)C1CCN(C(=O)c2sc3nc(-c4ccc(F)cc4)cn3c2C)CC1 | 6.16 |
| CCCC(=Nc1ccccc1OC)C1=C(O)CC(c2ccccc2)CC1=O (stereo not drawn) | 2.17 |
| CCC(=Nc1ccccc1OC)C1=C(O)CC(c2ccccc2)CC1=O (stereo not drawn) | 6.17 |
| CN(CC(=O)Nc1ccc(S(=O)(=O)N2CCCC2)cc1)CC(=O)Nc1cccc(F)c1 | 2.32 |
| O=C1CC(c2cccs2)Cc2nc(NCC3CCCO3)ncc21 (stereo not drawn) | -8.23 |
| Cc1nc2ccccc2c(=O)n1NC(=O)/C=C/c1ccccc1Cl | -8.45 |
| Cn1c(COc2ccccc2)nnc1SCC(=O)NNC(=O)C1CCCCC1 | -10.3 |
| CCn1c(COc2cccc3ccccc23)nnc1SCC(N)=O | -13.4 |
| COc1cccc(OCc2nnc(SCC(=O)OC3CCCCC3)n2C)c1 | 6.41 |
| O=C(O)CSc1nnc(COc2cccc3ccccc23)n1Cc1ccccc1 | -1.72 |
| COc1cccc(C(c2nnnn2CS(=O)(=O)c2ccc(C)cc2)N2CCN(C)CC2)c1OC (stereo not drawn) | -6.9 |
| CN1CCN(CC#CC(C)(O)C2CC3C=CC2C3)CC1 (stereo not drawn) | 8.02 |
| CCN(c1ccccc1)S(=O)(=O)c1ccc(Cl)c(C(=O)OCC(=O)NC(=O)C(C)C)c1 | -9.03 |
| Cc1ccc(OC(=O)c2ccc3snnc3c2)cc1 | 68.6 |
| CC(C)(C)c1ccc(OC(=O)c2ccc3nsnc3c2)cc1 | 29.5 |
| COc1ccc2[nH]c(=O)c(CN(C(=O)c3cccnc3)c3ccccc3C)cc2c1 | -2.62 |
| O=C(Nc1ccc(NC(=O)c2ccccn2)cc1)C(=O)Nc1ccc2c(c1)OCCO2 | 1.18 |
